Experiment in all cases: DAPPL (digital affinity profiling via proximity ligation, sequencing); 10 mM Tris-HCl pH 7.5, 50 mM NaCl, 1 mM DTT, 4% glycerol, room temperature, 30 min; GST-TFs on glutathione beads, 16-mer random dsDNA library, 0.1% formaldehyde crosslink after washing; high values mean tight binding
Holding throughout (conditions): protein: recombinant; tags: N-terminal GST; dsDNA, one strand shown

One assay has as its target T1, ERF (Homo sapiens, UniProt P50548 1-548).
T1 sequence: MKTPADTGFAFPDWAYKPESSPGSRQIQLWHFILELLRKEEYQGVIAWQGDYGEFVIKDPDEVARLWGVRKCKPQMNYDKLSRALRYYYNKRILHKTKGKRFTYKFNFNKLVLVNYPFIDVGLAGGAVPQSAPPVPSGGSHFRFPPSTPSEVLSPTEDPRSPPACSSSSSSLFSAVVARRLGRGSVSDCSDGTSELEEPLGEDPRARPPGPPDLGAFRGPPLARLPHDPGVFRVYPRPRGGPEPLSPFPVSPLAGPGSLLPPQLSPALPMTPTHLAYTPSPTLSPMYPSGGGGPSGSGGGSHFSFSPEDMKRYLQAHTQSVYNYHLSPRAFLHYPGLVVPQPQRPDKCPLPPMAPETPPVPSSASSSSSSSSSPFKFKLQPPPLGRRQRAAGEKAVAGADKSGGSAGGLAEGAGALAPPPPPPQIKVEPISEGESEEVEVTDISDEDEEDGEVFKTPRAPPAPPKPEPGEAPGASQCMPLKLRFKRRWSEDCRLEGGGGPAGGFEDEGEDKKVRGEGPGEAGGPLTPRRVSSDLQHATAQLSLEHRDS
The gist of the method: (§1)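 In yeast, human transcription factors were expressed with a GST fusion, then pulled down on glutathione beads and given DNA barcodes. Pooled with a tag-only sample, they were exposed to 200 nmole of a 16-mer random double-stranded DNA library (Tris/NaCl/DTT/glycerol buffer, room temperature, 30 min), washed, crosslinked with 0.1% formaldehyde, proximity-ligated using BsaI/T4 ligase for 1 h at 37 °C, PCR-amplified and read on an Illumina NextSeq500. Each hexamer's frequency of reads for a factor, divided by the matching frequency for the tag-only sample, gives the binding signal.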

The next assay addresses T2, ETV3L (Homo sapiens, UniProt Q6ZN32 1-361).
T2 sequence: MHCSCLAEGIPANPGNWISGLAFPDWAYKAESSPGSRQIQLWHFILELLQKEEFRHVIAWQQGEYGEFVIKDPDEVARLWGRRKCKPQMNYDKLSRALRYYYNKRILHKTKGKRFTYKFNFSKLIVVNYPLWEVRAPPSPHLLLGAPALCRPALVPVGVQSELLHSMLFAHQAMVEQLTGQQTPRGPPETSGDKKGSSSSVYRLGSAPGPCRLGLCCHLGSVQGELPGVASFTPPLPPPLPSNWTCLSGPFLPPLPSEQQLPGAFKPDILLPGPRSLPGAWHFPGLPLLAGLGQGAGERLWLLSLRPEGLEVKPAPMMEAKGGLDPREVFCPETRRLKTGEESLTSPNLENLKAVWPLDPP
Put shortly: as §1

The next assay has as its target T3, ETS2 (Homo sapiens, UniProt P15036 1-469).
T3 sequence: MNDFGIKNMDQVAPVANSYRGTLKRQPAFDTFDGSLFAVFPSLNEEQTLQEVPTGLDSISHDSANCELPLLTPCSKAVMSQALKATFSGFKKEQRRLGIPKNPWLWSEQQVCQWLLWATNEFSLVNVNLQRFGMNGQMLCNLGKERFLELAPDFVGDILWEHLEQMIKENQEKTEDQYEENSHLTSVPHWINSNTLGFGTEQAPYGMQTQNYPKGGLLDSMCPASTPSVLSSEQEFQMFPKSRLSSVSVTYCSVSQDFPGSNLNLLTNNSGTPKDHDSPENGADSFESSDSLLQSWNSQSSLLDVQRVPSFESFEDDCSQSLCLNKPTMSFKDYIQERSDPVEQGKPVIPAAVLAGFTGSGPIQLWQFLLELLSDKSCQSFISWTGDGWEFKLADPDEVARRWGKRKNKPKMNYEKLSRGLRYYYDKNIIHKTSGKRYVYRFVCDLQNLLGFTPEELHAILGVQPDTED
The gist of the method:
as §1

The next assay deals with T4, SPDEF (Homo sapiens, UniProt O95238 1-335).
T4 sequence: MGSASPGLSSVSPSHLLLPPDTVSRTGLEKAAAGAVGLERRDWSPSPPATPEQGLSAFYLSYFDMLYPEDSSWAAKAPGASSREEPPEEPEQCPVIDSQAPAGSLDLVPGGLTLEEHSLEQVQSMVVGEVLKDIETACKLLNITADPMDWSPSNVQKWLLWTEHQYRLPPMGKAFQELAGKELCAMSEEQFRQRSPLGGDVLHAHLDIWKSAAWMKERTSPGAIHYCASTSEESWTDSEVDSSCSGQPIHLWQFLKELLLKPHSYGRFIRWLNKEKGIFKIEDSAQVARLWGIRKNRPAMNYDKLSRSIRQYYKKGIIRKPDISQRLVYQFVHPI
Put shortly: as §1

The next assay addresses T5, ETV7 (Homo sapiens, UniProt Q9Y603 1-341).
T5 sequence: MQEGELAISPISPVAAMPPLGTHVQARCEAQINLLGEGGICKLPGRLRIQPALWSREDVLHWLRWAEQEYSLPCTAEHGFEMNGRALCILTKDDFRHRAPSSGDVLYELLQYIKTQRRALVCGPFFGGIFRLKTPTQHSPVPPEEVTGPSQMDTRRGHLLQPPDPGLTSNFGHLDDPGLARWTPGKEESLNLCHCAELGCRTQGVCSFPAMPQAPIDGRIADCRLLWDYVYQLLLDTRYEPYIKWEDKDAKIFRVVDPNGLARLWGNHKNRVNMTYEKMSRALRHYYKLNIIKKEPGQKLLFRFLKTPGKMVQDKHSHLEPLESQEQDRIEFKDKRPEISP
Put shortly:
as §1

For the next assay, the target named is T6, ELF5 (Homo sapiens, UniProt Q9UKW6-2 1-255).
T6 sequence: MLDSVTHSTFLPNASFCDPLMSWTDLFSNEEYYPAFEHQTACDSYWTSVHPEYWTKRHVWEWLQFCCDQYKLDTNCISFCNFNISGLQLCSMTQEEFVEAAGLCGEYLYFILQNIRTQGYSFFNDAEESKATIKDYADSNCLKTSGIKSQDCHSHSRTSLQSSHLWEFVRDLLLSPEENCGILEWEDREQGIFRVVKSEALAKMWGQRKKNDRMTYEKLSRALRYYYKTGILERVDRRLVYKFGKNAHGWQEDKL
Put shortly: as §1

The target in a further assay is T7, ETV3 (Homo sapiens, UniProt P41162-2 1-143).
T7 sequence: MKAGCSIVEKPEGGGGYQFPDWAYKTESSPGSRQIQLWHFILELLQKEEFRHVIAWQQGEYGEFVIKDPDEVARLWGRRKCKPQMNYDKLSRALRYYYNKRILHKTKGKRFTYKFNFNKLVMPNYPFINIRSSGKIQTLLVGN
The gist of the method:
as §1

Another assay deals with ETV6 (Homo sapiens, UniProt P41212 1-452). The gist of the method: as §1
ETV6, sequence (P41212 whole entry): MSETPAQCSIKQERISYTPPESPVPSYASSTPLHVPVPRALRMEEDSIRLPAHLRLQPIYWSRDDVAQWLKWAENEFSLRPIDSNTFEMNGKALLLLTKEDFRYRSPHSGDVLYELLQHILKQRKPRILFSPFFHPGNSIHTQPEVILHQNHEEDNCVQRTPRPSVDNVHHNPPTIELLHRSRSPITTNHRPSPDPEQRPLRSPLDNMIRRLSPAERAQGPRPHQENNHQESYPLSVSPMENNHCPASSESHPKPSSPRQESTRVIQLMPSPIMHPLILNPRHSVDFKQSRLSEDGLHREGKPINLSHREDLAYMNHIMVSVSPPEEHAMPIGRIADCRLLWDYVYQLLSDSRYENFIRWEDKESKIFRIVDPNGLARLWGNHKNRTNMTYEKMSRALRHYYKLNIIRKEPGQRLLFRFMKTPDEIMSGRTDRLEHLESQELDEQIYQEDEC

These results are taken from publication PMC7862700, “An all-to-all approach to the identification of sequence-specific readers for epigenetic DNA modifications on cytosine”.

Regarding AACGAT, the binding signal with ERF is 1.29 fold enrichment (6-mer frequency, TF over GST control); with ETV3L, 1.19 fold enrichment (6-mer frequency, TF over GST control); with ETS2, 1.22 fold enrichment (6-mer frequency, TF over GST control); in the assay with SPDEF, 1.14 fold enrichment (6-mer frequency, TF over GST control); in the assay with ETV7, 1.17 fold enrichment (6-mer frequency, TF over GST control); with ELF5 it was 1.19 fold enrichment (6-mer frequency, TF over GST control). The binding signal is 1.24 fold enrichment (6-mer frequency, TF over GST control) in the assay with ETV3 and 1.25 fold enrichment (6-mer frequency, TF over GST control) in the assay with ETV6.
Regarding CTTGGA, the binding signal in the assay with ERF is 1.12 fold enrichment (6-mer frequency, TF over GST control); with ETV3L, 1.11 fold enrichment (6-mer frequency, TF over GST control); with ETS2, 1.14 fold enrichment (6-mer frequency, TF over GST control); with SPDEF it was 1.22 fold enrichment (6-mer frequency, TF over GST control); in the assay with ETV7, 1.14 fold enrichment (6-mer frequency, TF over GST control); with ELF5 it was 1.09 fold enrichment (6-mer frequency, TF over GST control). The binding signal is 1.08 fold enrichment (6-mer frequency, TF over GST control) with ETV3 and 1.03 fold enrichment (6-mer frequency, TF over GST control) with ETV6.
For the sequence TAGCTT, the binding signal with ERF is 1.29 fold enrichment (6-mer frequency, TF over GST control); with ETV3L, 1.24 fold enrichment (6-mer frequency, TF over GST control); in the assay with ETS2 it was 1.29 fold enrichment (6-mer frequency, TF over GST control); with SPDEF, 1.08 fold enrichment (6-mer frequency, TF over GST control); with ETV7, 1.16 fold enrichment (6-mer frequency, TF over GST control); with ELF5 it was 1.22 fold enrichment (6-mer frequency, TF over GST control). The binding signal with ETV3 is 1.16 fold enrichment (6-mer frequency, TF over GST control); with ETV6, 1.28 fold enrichment (6-mer frequency, TF over GST control).
For GATTAC, the binding signal with ERF was 1.13 fold enrichment (6-mer frequency, TF over GST control); with ETV3L, 1.07 fold enrichment (6-mer frequency, TF over GST control); with ETS2, 1.1 fold enrichment (6-mer frequency, TF over GST control); in the assay with SPDEF, 1.13 fold enrichment (6-mer frequency, TF over GST control); in the assay with ETV7 it was 1.08 fold enrichment (6-mer frequency, TF over GST control); with ELF5 it was 1.11 fold enrichment (6-mer frequency, TF over GST control). For the same sequence, the binding signal is 1.07 fold enrichment (6-mer frequency, TF over GST control) in the assay with ETV3 and 1.13 fold enrichment (6-mer frequency, TF over GST control) with ETV6.
CTCGAT: the binding signal with ERF is 1.37 fold enrichment (6-mer frequency, TF over GST control); with ETV3L, 1.44 fold enrichment (6-mer frequency, TF over GST control); with ETS2 it was 1.36 fold enrichment (6-mer frequency, TF over GST control); with SPDEF, 1.22 fold enrichment (6-mer frequency, TF over GST control); in the assay with ETV7 it was 1.31 fold enrichment (6-mer frequency, TF over GST control); with ELF5 it was 1.22 fold enrichment (6-mer frequency, TF over GST control). Also, the binding signal with ETV3 was 1.36 fold enrichment (6-mer frequency, TF over GST control); in the assay with ETV6, 1.3 fold enrichment (6-mer frequency, TF over GST control).
Turning to ATATCT, the binding signal with ERF was 1.23 fold enrichment (6-mer frequency, TF over GST control); in the assay with ETV3L, 1.21 fold enrichment (6-mer frequency, TF over GST control); with ETS2, 1.17 fold enrichment (6-mer frequency, TF over GST control); with SPDEF, 1.22 fold enrichment (6-mer frequency, TF over GST control); with ETV7, 1.2 fold enrichment (6-mer frequency, TF over GST control); with ELF5, 1.18 fold enrichment (6-mer frequency, TF over GST control). In addition, the binding signal in the assay with ETV3 is 1.19 fold enrichment (6-mer frequency, TF over GST control); with ETV6, 1.14 fold enrichment (6-mer frequency, TF over GST control).
For the sequence GAACTA, the binding signal was 1.25 fold enrichment (6-mer frequency, TF over GST control) in the assay with ERF; 1.27 fold enrichment (6-mer frequency, TF over GST control) with ETV3L; 1.33 fold enrichment (6-mer frequency, TF over GST control) with ETS2; 1.31 fold enrichment (6-mer frequency, TF over GST control) with SPDEF; 1.3 fold enrichment (6-mer frequency, TF over GST control) in the assay with ETV7; 1.36 fold enrichment (6-mer frequency, TF over GST control) with ELF5. In addition, the binding signal with ETV3 was 1.34 fold enrichment (6-mer frequency, TF over GST control); with ETV6, 1.36 fold enrichment (6-mer frequency, TF over GST control).
Take GCCTCT: the binding signal with ERF was 1.25 fold enrichment (6-mer frequency, TF over GST control); in the assay with ETV3L, 1.32 fold enrichment (6-mer frequency, TF over GST control); in the assay with ETS2 it was 1.25 fold enrichment (6-mer frequency, TF over GST control); with SPDEF it was 1.3 fold enrichment (6-mer frequency, TF over GST control); in the assay with ETV7, 1.35 fold enrichment (6-mer frequency, TF over GST control); with ELF5 it was 1.27 fold enrichment (6-mer frequency, TF over GST control). Besides, the binding signal was 1.34 fold enrichment (6-mer frequency, TF over GST control) with ETV3 and 1.35 fold enrichment (6-mer frequency, TF over GST control) with ETV6.
In the case of GTGCTT, the binding signal was 1.26 fold enrichment (6-mer frequency, TF over GST control) with ERF; 1.14 fold enrichment (6-mer frequency, TF over GST control) with ETV3L; 1.25 fold enrichment (6-mer frequency, TF over GST control) with ETS2; 1.37 fold enrichment (6-mer frequency, TF over GST control) in the assay with SPDEF; 1.3 fold enrichment (6-mer frequency, TF over GST control) in the assay with ETV7; 1.41 fold enrichment (6-mer frequency, TF over GST control) in the assay with ELF5. In addition, the binding signal with ETV3 is 1.3 fold enrichment (6-mer frequency, TF over GST control); with ETV6 it was 1.37 fold enrichment (6-mer frequency, TF over GST control).
